Pf Dd2 growth: blocks in vitro growth of P. falciparum Dd2 | hit rate 4.3% among 120,000 | Potency, µM (titrated, usually from 28.9 µM), actives largely listed as inhibitors | P. falciparum Dd2 growth, SYBR Green, 72 h; active = well fitted inhibition curve with a large enough effect; note: nearly all actives have a fitted effect of over 65% in size
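Infected erythrocytes (Dd2, 0.3% parasitemia, 2.5% hematocrit final) are added to compound in RPMI-1640/Albumax II medium, grown 72 h at 37C in low oxygen, then lysed with saponin/Triton-X containing SYBR Green and read by fluorescence.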
Each line names hits and unclear results; the compound was inactive in the other large screens; ! = not confirmed by another sample. Shown is part of a subset that was picked to be rich in hits.

COc1ccc(CN2C(=O)CO[C@H]3CN(C(C)C)C[C@H]32)cc1	none
Cc1cc(=O)[nH]c(NCCNc2nccc(-c3cccnc3)n2)n1	none
COc1ccc(NC(=O)c2ccc3c(=O)n4nc(Nc5ccccc5C)sc4nc3c2)cc1	none
Cc1ccc(C(=O)N2CCCC(c3nn(-c4ccccc4)c(=O)[nH]3)C2)cc1 (stereo not drawn)	none
O=C(Nc1ccc2c(c1)OCCO2)N1c2ccccc2CC1c1nc(C2CC2)no1 (stereo not drawn)	none
Cc1ccc(C)c(NC(=O)CN2C(=O)COc3ccc(Cl)cc32)c1	none
COCCO[C@H]1C(=O)N(C2CCN(C(=O)c3cc4ccccc4[nH]3)CC2)[C@H]1c1ccncc1	none
Cc1cccc(Cn2c(SCc3ccc(C(=O)NC4CCCCC4)cc3)nc3ccncc32)c1	none
COc1cc(Cl)c(C)cc1Nc1c2c(nc3ccccc13)CCC2	Pf Dd2 growth 8.9µM
Cn1c(=O)c2c(c3ccccc31)OC(=O)CC2c1cccc(Cl)c1 (stereo not drawn)	none
COCCCNC(=O)c1ccc(Cn2c(=O)c3ccccc3n(Cc3ccc(Cl)cc3)c2=O)cc1	none
Cc1cc(C)n(Cc2ccc(C(=O)N3CCCCCCNC(=O)CC3)o2)n1	none
Cc1ncc(CO)c2c1Oc1nc(-c3ccccc3Cl)nc(SCc3ccccc3F)c1C2	Pf Dd2 growth 4.5µM
COc1cc(-c2ccnc3nc(CCc4ccccc4)nn23)cc(OC)c1OC	Pf Dd2 growth 11.2µM
COC1(c2ccccc2)CCN(C(=O)C2CCCN(C(=O)N(C)C)C2)CC1 (stereo not drawn)	none
CCc1ccc(NC(=O)CSc2nc(-c3ccccc3)no2)cc1	Pf Dd2 growth 2.51µM
Cc1ccc(CNC(=O)N2CCC(Oc3ccc(-c4noc(C)n4)cc3)C2)cc1 (stereo not drawn)	none
CC(C)CC(=O)N1CCC2(CC1)NCCc1c2[nH]c2ccccc12	none
O=C(NC1CCCC1)c1ccc2c(c1)N(S(=O)(=O)c1ccccc1)CC2	none
CC(=O)N1CCN(C(=O)c2cn(CCN)nn2)[C@H]2CS(=O)(=O)C[C@H]21	none
O=C(Nc1ccc(-c2cccc(F)c2)cc1)C1CCCN(C(=O)c2ccncc2)C1 (stereo not drawn)	Pf Dd2 growth 7.08µM
CC(C)NC(=O)C[C@@H]1C[C@H]2O[C@H](CN(C)C)[C@@H](O)[C@H]2O1	none
Cc1ccc(Cl)cc1Nc1nn2c(=O)c3ccc(C(=O)NC(C)c4ccccc4)cc3nc2s1 (stereo not drawn)	Pf Dd2 growth 7.9µM
COc1cccc(Nc2ncc3c(n2)C(C)(C(=O)NCCN2CCOCC2)CC3)c1 (stereo not drawn)	none
COc1ccccc1CN1C(=O)C(=O)c2cccc(C)c21	none
Cc1ccc(C2Cn3nnc(C(=O)N4CCN(C(=O)c5ccccn5)CC4)c3CO2)cc1 (stereo not drawn)	none
COc1cncc(Nc2ncc(-c3cccc(F)c3)c3c2OCC3)c1	Pf Dd2 growth 11µM
Cc1cccc(C)c1Nc1c(-c2cccs2)nc2ncccn12	none
CCOc1ccccc1NC(=O)c1c(NC(=O)C(C)Oc2ccc(Cl)cc2)sc2c1CCCCC2 (stereo not drawn)	Pf Dd2 growth 10µM
COc1cccc(CN2CCCC(Nc3cc(N)ncn3)C2)c1 (stereo not drawn)	none
O=Cc1ccc(N2CCN(C(=O)N3CCCCC3)CC2=O)cc1	none
CN(C)C(=O)c1ccc(-c2ccc(N3CCCCCC3)nc2)cc1	none
COC(=O)c1c(NC(=O)c2ccc(OC)cc2OC)sc2c1CCCCC2	none
Cc1cccc(C)c1CN1CC2(COCC1=O)CN(c1ccc(C(F)(F)F)cn1)C2	none
COc1ccc(N2C(=O)C3(CCCCC3)C2C(=O)O)cc1 (stereo not drawn)	none
COc1cccc(-c2noc(Nc3ccc4c(c3)OCO4)n2)c1	none
CCOC(=O)c1ccc(NC(=O)CSc2nc3c(c(=O)[nH]2)CN(Cc2ccccc2)CC3)cc1	none
COc1ccc(-c2cn3c(n2)CO[C@@H](CNC(=O)C2CCCC2)C3)cc1	none
COc1cc(CN2CCc3nc(N4CCN(c5ccccc5F)CC4)ncc3C2)ccc1OC(C)C	none
Cc1ccc(-n2ncc(C(=O)NCCN3CCC(Cc4ccccc4)CC3)c2C2CCN(C(=O)OC(C)(C)C)CC2)cc1	Pf Dd2 growth 3.2µM
CN1C(=O)C2(CCN(S(=O)(=O)c3ccccc3)C2)c2ccccc21 (stereo not drawn)	none
Cn1nnnc1C1CCCN(C(=O)c2ccc(F)cc2)C1 (stereo not drawn)	none
COc1ccc(-n2c(SCC(=O)NC3CCCCC3)nc3c([nH]c4ccccc43)c2=O)cc1	Pf Dd2 growth 10µM
O=C1NC2(CCN(Cc3ccccc3C(F)(F)F)C2)COc2ccccc21 (stereo not drawn)	none
COc1ccc(CN2CCN(c3nc4ccccc4o3)CC2CCO)c(F)c1 (stereo not drawn)	none
FC(F)(F)c1ccc2c(c1)nc1n2[C@@H](CNCc2cccnc2)COC1	none
COC(=O)CNC(=O)c1cc(-c2ccccc2OC)nc2c1cnn2C	none
O=C1CC(c2ccccc2)N(C(=O)CNC(=O)c2[nH]nc3c2COc2ccccc2-3)CCCCCN1 (stereo not drawn)	Pf Dd2 growth 2.5µM
Cc1ccc2nc(CO[C@H]3CN(C(=O)c4ccccc4)C[C@H]3F)[nH]c2c1	none
Cc1onc(-c2cnn(C)c2NCCc2ccccc2)c1C(=O)N1CCN(C)C(=O)C1	none
COc1ccccc1NC(=O)CN1C(=O)CSc2ccc(S(=O)(=O)N3CCCC3)cc21	none
CCOc1ccc(NC(=O)c2c(NCc3cccnc3)sc3c2CCCC3)cc1	Pf Dd2 growth 13µM
O=C1Nc2ccccc2C2(CCN(C(=O)c3ccccc3)C2)O1 (stereo not drawn)	none
COC(=O)c1ccc(N2C[C@H]3OC(=O)N(CCc4ccc(OC)cc4)[C@H]3C2)nc1	none
C[C@@]1(O)CCN(Cc2ccc(Br)o2)C[C@H]1N1CCCC1	none
COCCNC(=O)C1COC2(CCN(C(=O)c3ccccc3C)CC2)N1C(=O)c1cccc(OC)c1 (stereo not drawn)	none
CCCN1CCC2(CCN(C(=O)COC)CC2)Oc2ccccc21	none
COc1ccc(C(=O)NCC(=O)N2CCCCCNC(=O)CC2c2ccccc2)cn1 (stereo not drawn)	none
Cn1ncc(N2CCC(CNC(=O)c3cccc(-n4cnnc4)c3)C2)cc1=O (stereo not drawn)	none
COc1cc2c(cc1Oc1ccccc1)NC(=O)C21CCN(Cc2ccccn2)CC1	none
CCc1ccc2ncc(C(=O)c3ccc(C)c(C)c3)c(N3CCC(C(N)=O)CC3)c2c1	none
Cc1[nH]ncc1C(=O)N[C@@H]1CN(S(C)(=O)=O)C[C@H]1CN(C)C	none
COc1ccc(-n2nc(C3CCN(C(=O)c4ccccc4Cl)CC3)[nH]c2=O)cc1	none
Cc1ccc(N(C)S(=O)(=O)c2ccc3[nH]c4c(c3c2)CCCC4)cc1	none
Cc1ccc(Cl)cc1N1CCN(C(=O)c2cn(CC(C)C)c(=O)c3c2c2ccccc2n3C)CC1	Pf Dd2 growth 3.2µM
COc1ccccc1C(=O)Nc1cc2c(cc1N1CCCC1)n(C)c(=O)c(=O)n2C	none
O=c1[nH]c(C2CCCN(S(=O)(=O)c3ccccc3Cl)C2)nc2c1nnn2Cc1ccc(OC(F)(F)F)cc1 (stereo not drawn)	none
N#Cc1ccccc1Cn1nnc2c(=O)[nH]c(C3CCCN(S(=O)(=O)c4ccc(F)cc4)C3)nc21 (stereo not drawn)	none
Cc1ccc(C2Cn3nnc(-c4nc(-c5ccccc5)no4)c3CO2)c(C)c1 (stereo not drawn)	none
Cc1cc(Br)cc2c1N(Cc1ccccc1OC(C)C)C(=O)C2=O	Pf Dd2 growth 11µM
CN(Cc1ccc2nsnc2c1)C(=O)c1ccc(N2CCCC2=O)cc1	none
CCOc1ccc(N(C(=O)Cn2nnc3ccccc32)C(C(=O)NCc2ccccc2)c2ccc(OC)cc2)cc1 (stereo not drawn)	none
CC(C)S(=O)(=O)N1CC(n2cc(C(=O)NCc3ccccc3)nn2)C1	none
